Only some compounds are listed: those with a hit (about 9% of all), similar ones and a draw of the others.
ALDH1A1 inh – ALDH1A1 (human) enzyme inhibition; AID 1030; Purified ALDH1A1, NADH fluorescence, propionaldehyde substrate; P00352; Potency, µM (series often up to 75.3 µM), hits mostly inhibitors; 220,000 compounds, 7.3% hits
IMPase inh – membrane-permeable compound that blocks inositol monophosphatase; 120,000 tested, under 10 active; AID 901; CHO-M1 cells, IP1 accumulation, HTRF TR-FRET ratio; inhibition (IP1 accumulation), % at 46.1 µM; active = well fitted curve in the direction sought with a large enough effect in the signal ratio, not every such curve was filed as active; inconclusive = small, poorly fitted or top-dose-only effect, or a change in a side signal; inactive = no such curve, though single readings can be large or run the other way; the % refers to the signal ratio;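 also: cells stimulated with carbachol in lithium chloride buffer; higher means more IMPase inhibition seen as more IP1 and lower FRET ratio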
Target sequence (P97697 whole entry, looked up): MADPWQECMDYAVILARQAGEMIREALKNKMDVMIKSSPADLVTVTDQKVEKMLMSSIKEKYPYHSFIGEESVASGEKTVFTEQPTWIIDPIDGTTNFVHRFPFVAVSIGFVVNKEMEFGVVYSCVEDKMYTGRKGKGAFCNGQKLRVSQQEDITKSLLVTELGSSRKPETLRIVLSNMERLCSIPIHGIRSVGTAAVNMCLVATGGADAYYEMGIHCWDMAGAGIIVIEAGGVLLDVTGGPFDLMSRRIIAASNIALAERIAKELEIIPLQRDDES
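Elevated IP1 in lysates lowers TR-FRET signal (665/620 ratio and 620 channel reported). Cells were CHO-M1, given carbachol (50 uM as added) plus 50mM LiCl, pH 7.4, 30 min, 37C; compounds titrated up to 46 uM; AC50 by Hill equation.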
HPGD block – HPGD (human) dehydrogenase inhibition | P15428 | purified HPGD, NADH fluorescence kinetic, PGE2 substrate | Potency, µM, most hits filed as inhibitors | 150,000 compounds, 4.3% hits | AID 894
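NADH formation kinetics: reaction with 30 uM PGE2 and 1 mM NAD+ (final), 20 nM enzyme, Tris-HCl pH 8 with Tween 20, after 15 min compound preincubation at room temperature. Fluorescence change, last versus first of five reads.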
Of the large screens only hits and unclear results are named; the others gave an inactive call. Unless noted, calls follow the shape of the dose curve; as a rule, active = well fitted inhibition curve with a large enough effect (not every such curve was filed as active); inconclusive = small, poorly fitted or top-dose-only effect, or another doubt; inactive = no such curve, though single readings can be large or run the other way.

O=C1c2ccccc2C(=O)N1CN(C(=O)COc1ccc(Cl)cc1Cl)c1cccc(F)c1	none
O=C(O)c1cc(-c2ccncc2)nc2ccc(S(=O)(=O)N3CCOCC3)cc12	none
CC(=O)c1ccc(OCC(=O)NCC(c2ccco2)N2CCCCC2)cc1 (stereo not given)	none (no result: IMPase inh, HPGD block)
COCCn1c(Cc2ccccc2)nnc1SCC(=O)NC(C)C	none
COc1ccc(CCNC(=O)C(C)Sc2ccc(C)cc2)cc1OC (stereo not given)	none (no result: IMPase inh)
OCCN(CCO)c1nc(N2CCCCC2)c2nc(N(CCO)CCO)nc(N3CCCCC3)c2n1	none
CCC(c1nnnn1Cc1ccco1)N(Cc1cc2cc(C)cc(C)c2[nH]c1=O)CC1CCCO1 (stereo not given)	ALDH1A1 inh 13µM
Cc1ccc(C)c(NNC(N)=S)c1	ALDH1A1 inh 13µM (no result: IMPase inh, HPGD block)
O=C(c1ccco1)N1CCN(C(c2ccccc2)c2nnnn2Cc2cccs2)CC1 (stereo not given)	ALDH1A1 inh 2.2µM
Nc1ccc(N2CCCCCC2)cc1	ALDH1A1 inh 7.9µM
CC(=O)c1cc(F)c(N2CCN(C(=O)Cc3ccccc3)CC2)cc1C	ALDH1A1 inh 8.91µM, HPGD block 22.4µM
O=C(COc1cccc(Br)c1)N/N=C1\CCCc2ccccc21	none (no result: IMPase inh, HPGD block)
O=C1NN(c2ccc(F)c(Cl)c2)C(=O)/C1=C\c1cccc(OC(=O)c2cccs2)c1	ALDH1A1 inh inconclusive, HPGD block 10µM
Cc1cc(NC(=O)C2COc3ccccc3O2)no1 (stereo not given)	none
CC(=O)c1cccc(NC(=O)C(OC(=O)c2cccc(S(=O)(=O)N(C)c3ccccc3)c2)c2ccccc2)c1 (stereo not given)	none (no result: IMPase inh)
CCC(=O)N(Cc1cc2cc(OC)ccc2[nH]c1=O)c1cccc(C)c1	ALDH1A1 inh inconclusive, HPGD block inconclusive
COc1ccc(C(=O)C2CCCN(Cc3c(C)[nH]c4ccccc34)C2)c(OC)c1 (stereo not given)	ALDH1A1 inh 25µM (no result: IMPase inh, HPGD block)
O=c1[nH]cc(NCCNc2ncc(C(F)(F)F)cc2Cl)c(=O)[nH]1	none (no result: IMPase inh, HPGD block)
CC1(C)Cc2ccccc2-c2nnc(-c3ccccc3)n21	none
O=C(COC(=O)c1ccc2c(c1Cl)C(=O)c1ccccc1C2=O)NC1CCCCC1	HPGD block 6.3µM (no result: IMPase inh)
C/C=C1\C(OC2OC(CO)C(O)C(O)C2O)OC=C(C(=O)OC)C1CC(=O)OCC1C(C)C(OC(=O)CC2C(C(=O)OC)=COC(OC3OC(CO)C(O)C(O)C3O)/C2=C\C)CC1C(CO)CO (stereo not given)	none (no result: IMPase inh, HPGD block)
CCC(C)N1C(=O)CN(C2CCCCCC2)C(=O)C1c1ccccc1F (stereo not given)	ALDH1A1 inh 16µM (no result: IMPase inh, HPGD block)
O=C(c1ccccc1Nc1ccc(SC(F)F)cc1)N1CCCCCC1	none
Cc1ccc(-n2c(Cn3nc(C(F)F)cc3C(F)F)n[nH]c2=S)cc1	none
CCOc1ccc(-c2nc(SCC(=O)NCCCOC)c(-c3ccccc3)[nH]2)cc1	none (no result: ALDH1A1 inh, HPGD block)
CC(c1ccon1)N(C)Cc1cn(Cc2ccccc2)nc1-c1ccc2c(c1)OCO2 (stereo not given)	none (no result: IMPase inh, HPGD block)
O=C(COC(=O)[C@@H]1CCCN1C(=O)c1cccs1)NCCc1ccccc1	none
O=C(Cn1cnc2sc(-c3ccccc3)cc2c1=O)NCc1ccccc1	none
C[C@H](NC(=O)[C@@H]1C[C@H]1[C@@H](NC(=O)OCc1ccccc1)c1ccccc1)c1ccccc1	none (no result: IMPase inh)
Cc1ccc2c(c1)c1c3n2CCN(C(=O)C2CC2)C3CCC1 (stereo not given)	ALDH1A1 inh inconclusive
CCCC(=O)NNC(=O)c1ccoc1C	none (no result: IMPase inh)
COc1cccc2c1[C@H](CO)N1[C@H](C#N)[C@@H]3C[C@H](C(=O)O)[C@@H]([C@@H]1C2)N3C	none (no result: IMPase inh)
CC1CCN(C(=O)CSc2nc3cccnc3n2C)CC1	none
O=C(O)/C=C/C(=O)Nc1ccc(O)cc1	none (no result: IMPase inh, HPGD block)
Cn1c(CCNC(=O)c2cccs2)nnc1SCC(=O)N1CCN(c2ccccc2)CC1	ALDH1A1 inh 28µM
COc1ccc(C(C#N)C2(C)OCCO2)cc1OC (stereo not given)	ALDH1A1 inh 11µM
Oc1ccc(C2CNCc3sccc32)cc1O (stereo not given)	ALDH1A1 inh inconclusive, HPGD block 7.08µM (no result: IMPase inh)
Cc1ccc2c(c1)Oc1ccccc1C=C2C(=O)O	none (no result: IMPase inh, HPGD block)
O=C(CSc1nc2[nH]ncc2c(=O)n1-c1ccccc1)N1CCCCCC1	ALDH1A1 inh 5µM (no result: IMPase inh, HPGD block)
Cc1nc2ccccn2c1C(=O)NNS(=O)(=O)c1ccc(C(C)(C)C)cc1	ALDH1A1 inh 1.1µM (no result: IMPase inh)
CCC/C=C(\CCC)C(NC(=O)CCc1ccccc1)c1ccc(C(F)(F)F)cc1 (stereo not given)	none (no result: IMPase inh)
CCn1c(SCC(=O)N2CCN(c3ccccc3)CC2)nnc1-c1ccncc1	ALDH1A1 inh 25µM, HPGD block 20µM
COc1ccc(C2NC(=S)NC(C)=C2C(=O)Nc2ccccn2)cc1OC (stereo not given)	none (no result: IMPase inh)

From PubChem
